Measurements reported in ChEMBL document CHEMBL1961873, “Compounds: GSK PKIS; Assays: Nanosyn kinase panel” (2012).

Experiments:
[1] = target: Platelet-derived growth factor receptor beta (Homo sapiens) (UniProt P09619); conditions: at 1 µM;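 note: each value is a mean percent inhibition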
[2] = target: Tyrosine-protein kinase FRK (Homo sapiens) (UniProt P42685); conditions: at 0.1 µM
[3] = target: Tyrosine-protein kinase FRK (Homo sapiens) (UniProt P42685); conditions: at 1 µM
[4] = target: Protein-tyrosine kinase 2-beta (Homo sapiens) (UniProt Q14289); conditions: at 0.1 µM
[5] = target: Protein-tyrosine kinase 2-beta (Homo sapiens) (UniProt Q14289); conditions: at 1 µM
[6] = target: Proto-oncogene tyrosine-protein kinase receptor Ret (Homo sapiens) (UniProt P07949); conditions: at 0.1 µM
[7] = target: Proto-oncogene tyrosine-protein kinase receptor Ret (Homo sapiens) (UniProt P07949); conditions: at 1 µM
[8] = system: Proto-oncogene tyrosine-protein kinase receptor Ret (Homo sapiens), P07949 [V804L]; conditions: at 0.1 µM
[9] = system: Proto-oncogene tyrosine-protein kinase receptor Ret (Homo sapiens), P07949 [V804L]; conditions: at 1 µM
[10] = system: Proto-oncogene tyrosine-protein kinase receptor Ret (Homo sapiens), P07949 [Y791F]; conditions: at 0.1 µM
Proto-oncogene tyrosine-protein kinase receptor Ret (Homo sapiens), P07949 [Y791F], sequence (P07949 whole entry Y791F): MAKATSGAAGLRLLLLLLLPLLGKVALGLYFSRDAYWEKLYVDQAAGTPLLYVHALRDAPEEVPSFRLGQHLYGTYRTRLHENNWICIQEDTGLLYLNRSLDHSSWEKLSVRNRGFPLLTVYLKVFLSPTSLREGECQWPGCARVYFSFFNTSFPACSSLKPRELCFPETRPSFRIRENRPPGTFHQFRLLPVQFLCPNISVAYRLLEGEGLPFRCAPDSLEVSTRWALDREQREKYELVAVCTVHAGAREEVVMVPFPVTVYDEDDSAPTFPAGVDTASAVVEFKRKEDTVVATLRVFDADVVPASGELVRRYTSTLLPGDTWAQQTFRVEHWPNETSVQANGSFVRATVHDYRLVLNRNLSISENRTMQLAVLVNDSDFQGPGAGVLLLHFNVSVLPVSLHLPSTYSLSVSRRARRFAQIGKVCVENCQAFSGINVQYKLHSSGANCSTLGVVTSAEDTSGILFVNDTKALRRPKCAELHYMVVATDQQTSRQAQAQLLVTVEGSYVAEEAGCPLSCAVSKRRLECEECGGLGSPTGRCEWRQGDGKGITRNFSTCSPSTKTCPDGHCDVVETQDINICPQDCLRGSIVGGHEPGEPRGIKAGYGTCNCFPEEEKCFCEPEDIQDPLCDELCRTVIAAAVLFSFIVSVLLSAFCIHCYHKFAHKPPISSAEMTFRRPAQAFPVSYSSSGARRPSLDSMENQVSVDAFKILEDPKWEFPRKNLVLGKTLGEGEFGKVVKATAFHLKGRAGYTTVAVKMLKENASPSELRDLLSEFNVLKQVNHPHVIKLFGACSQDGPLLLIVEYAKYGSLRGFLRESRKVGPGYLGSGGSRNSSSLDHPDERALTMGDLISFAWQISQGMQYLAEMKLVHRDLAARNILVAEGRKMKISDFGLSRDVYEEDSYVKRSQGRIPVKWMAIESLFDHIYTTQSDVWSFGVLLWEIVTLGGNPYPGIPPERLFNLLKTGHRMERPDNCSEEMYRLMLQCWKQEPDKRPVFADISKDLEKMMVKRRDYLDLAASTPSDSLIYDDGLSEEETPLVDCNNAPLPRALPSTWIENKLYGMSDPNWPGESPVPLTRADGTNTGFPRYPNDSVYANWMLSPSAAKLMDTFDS

Proto-oncogene tyrosine-protein kinase receptor Ret (Homo sapiens), sequence (P07949 whole entry): as the sequence (P07949 whole entry Y791F) above, with F791Y counted along it
Tyrosine-protein kinase FRK (Homo sapiens), sequence (P42685 whole entry): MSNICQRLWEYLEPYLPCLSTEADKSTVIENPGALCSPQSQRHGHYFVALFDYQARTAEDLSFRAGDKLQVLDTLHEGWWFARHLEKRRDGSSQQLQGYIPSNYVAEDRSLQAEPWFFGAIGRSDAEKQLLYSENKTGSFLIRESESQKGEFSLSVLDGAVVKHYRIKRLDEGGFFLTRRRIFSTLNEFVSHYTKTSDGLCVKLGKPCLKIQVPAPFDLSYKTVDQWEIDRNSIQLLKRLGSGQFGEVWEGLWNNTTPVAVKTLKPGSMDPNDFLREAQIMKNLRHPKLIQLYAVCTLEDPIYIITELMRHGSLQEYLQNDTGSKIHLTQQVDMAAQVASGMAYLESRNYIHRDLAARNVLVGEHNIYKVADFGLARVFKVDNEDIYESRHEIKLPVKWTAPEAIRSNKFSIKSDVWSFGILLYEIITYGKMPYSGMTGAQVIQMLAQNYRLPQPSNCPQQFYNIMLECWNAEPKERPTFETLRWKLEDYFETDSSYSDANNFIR
Platelet-derived growth factor receptor beta (Homo sapiens), sequence (P09619 whole entry): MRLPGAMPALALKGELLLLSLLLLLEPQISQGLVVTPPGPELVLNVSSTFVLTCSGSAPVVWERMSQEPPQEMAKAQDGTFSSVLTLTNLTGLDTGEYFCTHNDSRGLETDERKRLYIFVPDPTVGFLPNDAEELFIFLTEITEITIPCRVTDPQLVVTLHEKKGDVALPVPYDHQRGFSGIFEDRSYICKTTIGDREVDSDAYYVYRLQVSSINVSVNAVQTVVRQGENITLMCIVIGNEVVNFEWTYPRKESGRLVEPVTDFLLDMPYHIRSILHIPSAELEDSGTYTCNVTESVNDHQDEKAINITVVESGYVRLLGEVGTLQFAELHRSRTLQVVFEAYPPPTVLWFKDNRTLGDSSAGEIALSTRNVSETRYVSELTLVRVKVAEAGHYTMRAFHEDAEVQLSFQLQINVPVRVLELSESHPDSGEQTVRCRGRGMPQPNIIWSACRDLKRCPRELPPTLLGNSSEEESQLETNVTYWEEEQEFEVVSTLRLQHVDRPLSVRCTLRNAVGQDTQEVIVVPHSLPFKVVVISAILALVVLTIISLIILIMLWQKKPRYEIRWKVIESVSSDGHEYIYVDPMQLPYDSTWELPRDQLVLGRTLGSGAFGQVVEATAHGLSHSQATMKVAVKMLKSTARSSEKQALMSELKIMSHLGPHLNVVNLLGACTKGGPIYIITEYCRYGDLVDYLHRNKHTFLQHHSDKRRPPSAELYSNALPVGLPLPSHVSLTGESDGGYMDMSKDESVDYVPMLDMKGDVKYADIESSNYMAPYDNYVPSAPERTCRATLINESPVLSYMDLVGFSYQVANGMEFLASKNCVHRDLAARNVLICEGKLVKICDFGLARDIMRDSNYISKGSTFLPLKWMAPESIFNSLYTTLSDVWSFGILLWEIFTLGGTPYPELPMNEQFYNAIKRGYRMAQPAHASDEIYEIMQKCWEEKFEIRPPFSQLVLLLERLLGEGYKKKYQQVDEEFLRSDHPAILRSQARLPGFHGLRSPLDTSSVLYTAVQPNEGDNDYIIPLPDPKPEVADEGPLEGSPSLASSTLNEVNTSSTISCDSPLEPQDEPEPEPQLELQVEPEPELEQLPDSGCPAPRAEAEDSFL
Proto-oncogene tyrosine-protein kinase receptor Ret (Homo sapiens), P07949 [V804L], sequence (P07949 whole entry V804L): as the sequence (P07949 whole entry Y791F) above, with F791Y, V804L counted along it
Protein-tyrosine kinase 2-beta (Homo sapiens), sequence (Q14289 whole entry, looked up): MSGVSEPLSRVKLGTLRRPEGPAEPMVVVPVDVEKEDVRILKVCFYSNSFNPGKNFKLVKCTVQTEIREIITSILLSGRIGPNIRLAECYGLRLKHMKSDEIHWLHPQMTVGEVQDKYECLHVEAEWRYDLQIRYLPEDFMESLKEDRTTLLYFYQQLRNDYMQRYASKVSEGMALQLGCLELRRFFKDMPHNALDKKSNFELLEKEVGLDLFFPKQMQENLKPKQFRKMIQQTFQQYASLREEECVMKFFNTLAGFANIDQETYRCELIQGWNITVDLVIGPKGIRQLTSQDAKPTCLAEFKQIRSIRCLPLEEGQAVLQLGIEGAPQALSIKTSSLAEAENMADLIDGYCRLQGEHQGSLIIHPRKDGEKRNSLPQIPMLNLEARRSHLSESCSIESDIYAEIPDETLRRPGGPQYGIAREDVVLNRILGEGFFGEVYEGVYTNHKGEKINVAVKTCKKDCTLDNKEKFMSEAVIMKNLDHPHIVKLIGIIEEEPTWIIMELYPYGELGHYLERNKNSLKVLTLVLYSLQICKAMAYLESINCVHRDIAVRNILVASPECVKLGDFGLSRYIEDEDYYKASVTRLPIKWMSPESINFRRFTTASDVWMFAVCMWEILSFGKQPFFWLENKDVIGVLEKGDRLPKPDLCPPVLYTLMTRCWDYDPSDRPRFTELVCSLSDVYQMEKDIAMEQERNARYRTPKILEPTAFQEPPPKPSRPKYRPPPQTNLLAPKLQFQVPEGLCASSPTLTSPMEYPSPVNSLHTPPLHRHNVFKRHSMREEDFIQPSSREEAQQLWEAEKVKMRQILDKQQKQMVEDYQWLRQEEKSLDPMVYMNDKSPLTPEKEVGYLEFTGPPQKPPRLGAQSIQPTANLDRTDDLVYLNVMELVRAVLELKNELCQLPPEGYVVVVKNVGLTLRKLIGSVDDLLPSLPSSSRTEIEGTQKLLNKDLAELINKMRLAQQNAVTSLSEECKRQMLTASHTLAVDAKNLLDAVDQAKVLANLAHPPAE

| SMILES | inhibition [1] | inhibition [2] | inhibition [3] | inhibition [4] | inhibition [5] | inhibition [6] | inhibition [7] | inhibition [8] | inhibition [9] | inhibition [10] |
| --- | --- | --- | --- | --- | --- | --- | --- | --- | --- | --- |
| Nc1nc(-c2ccc(F)cc2)c(-c2ccc3ncccc3n2)s1 | 42.9% | 2.59% | 2.66% | 10% | 14.3% | 8.56% | 14.8% | 4.68% | 7.83% | 7.45% |
| CCn1c(-c2nonc2N)nc2cnc(Oc3cccc(NC(=O)c4ccc(N(C)C)cc4)c3)cc21 | 6.43% | 1.12% | 0.64% | 1.13% | 3.58% | 3.06% | 4.26% | 3.42% | 6.51% | 3.78% |
| Cc1cccc2c1NC(=O)/C2=N\Nc1ccc(S(N)(=O)=O)cc1 | 10.2% | 1.71% | 0.62% | 3.22% | 9.89% | 1.83% | 5.76% | 3.14% | 7.11% | 2.74% |
| COc1cc(N2CCN(C(C)C)CC2)ccc1Nc1nc(Nc2ccc(F)cc2C(N)=O)c2cc[nH]c2n1 | 26.9% | 2.93% | 12.7% | 95.5% | 97.8% | -3.34% | 9.44% | 8.15% | 43.8% | 4.48% |
| CN(C)CCOc1ccc(-c2nc(-c3ccncc3)c(-c3ccc4c(c3)CC/C4=N\O)[nH]2)cc1 | 15.7% | 2.18% | 1.99% | 5.76% | 10.5% | 5.96% | 7.06% | 3.07% | 6.45% | 2.28% |
| NS(=O)(=O)c1ccc(N/N=C2\C(=O)Nc3ccc4ncccc4c32)cc1 | 82.8% | 0.32% | 4.11% | 6.43% | 43.2% | 37.3% | 78.9% | 57.7% | 82.7% | 45.3% |
| Cc1ccc2c(-c3ccnc(Nc4ccccc4)n3)c(-c3ccc(F)cc3)nn2n1 | 68.1% | 3.09% | 14.2% | 15.2% | 47.5% | 14.8% | 46.6% | 1.27% | 0.44% | 14.7% |
| N#Cc1c(NC(=O)CN2CCOCC2)sc2c1CCCC2 | 8.2% | 2.9% | 1.5% | 9.37% | 14.3% | 4.27% | 7.18% | 1.54% | 8.77% | 5.41% |
| O=C(O[C@H]1CN[C@H](C#Cc2cc3ncnc(Nc4ccc(Cc5ccccc5)cc4)c3s2)C1)N1CCOCC1 | 0.85% | 1.3% | 1.99% | 0.11% | -6.94% | 3.39% | 5.06% | 1.75% | 2.21% | 1.94% |
| CCn1c(-c2nonc2N)nc2c(C#CC(C)(C)O)ncc(OC3CCNCC3)c21 | 41.1% | 0.94% | 2.25% | 6.98% | 45.3% | 4.43% | 10.3% | 1.1% | 4.05% | 1.51% |
| CCc1nn2ncccc2c1-c1ccnc(NC2CC2)n1 | 13.8% | 1.9% | 1.77% | -3.19% | 2.45% | 3.64% | 2.46% | 3.6% | 2.94% | 5.5% |
| COc1ccc2c(-c3ccnc(Nc4cccc(OC(F)(F)F)c4)n3)cnn2n1 | 32.6% | 1.94% | 1.99% | 14.4% | 59.9% | 3.2% | 8.79% | 3.12% | 12.5% | 1.41% |
| Fc1ccc(-c2nn3ncccc3c2-c2ccnc(Nc3ccc4c(c3)OCCO4)n2)cc1 | 69.7% | 5.64% | 25.4% | 16.4% | 44% | 23.5% | 64.9% | 4.29% | 4.6% | 30.8% |
| COc1cc2ncn(-c3cc(OCc4ccccc4C(F)(F)F)c(C(=O)N(C)C)s3)c2cc1OC | 34.4% | 0.68% | -0.25% | -0.29% | -5.44% | 3.06% | 22.1% | 0.43% | 7.17% | 1.87% |
| COc1cccc(-c2c[nH]c3c(N/N=C/c4ccncc4)ncnc23)c1 | 81.1% | 1.61% | 3.28% | 2.76% | 9.78% | 10.7% | 37.9% | 7.65% | 30.7% | 10.2% |
| c1cc(-c2cnn3nc(N4CCOCC4)ccc23)nc(NC2CC2)n1 | 51.7% | 1.71% | 1.99% | 15.8% | 15.4% | 5.62% | 15.6% | 3.15% | 8.37% | 6.04% |
| COc1ccc(-c2nn3ncccc3c2-c2ccnc(Nc3ccc4c(c3)OCCO4)n2)cc1 | 20.6% | 0.87% | 3.44% | -3.39% | 10.2% | 8.94% | 47.3% | 3.01% | 3.4% | 11.7% |
| COc1ccc(-c2oc3ncnc(N)c3c2-c2ccc(NC(=O)Nc3cc(C(F)(F)F)ccc3F)cc2)cc1 | 80.4% | 11.5% | 65% | 18.8% | 91% | 89% | 93.6% | 69.5% | 87.8% | 74.4% |
| CCCN1CCC(c2ccc(Nc3nc(Nc4cc(F)ccc4C(N)=O)c4cc[nH]c4n3)c(OC)c2)CC1 | 54.5% | 4.23% | 19.3% | 94.9% | 96.8% | 9.07% | 28.1% | 9.84% | 51.4% | 10% |
| CC(C)COC(=O)c1ccc2c(c1)/C(=C/Nc1ccc(S(N)(=O)=O)cc1)C(=O)N2 | 86% | -0.58% | 1.92% | 2.4% | 16.5% | 34% | 78% | 54.5% | 82.4% | 25.2% |
| COc1ccc2[nH]c3c4[nH]c5ccc(OC)cc5c4c4c(c3c2c1)C(=O)NC4=O | 85.1% | -0.26% | 0.68% | 29.5% | 80.6% | 40.5% | 77.3% | 71% | 82.1% | 44.8% |
| Cc1cccc(Nc2ncc(-c3ccccc3)o2)c1 | 37.2% | -0.04% | 3.76% | -0.77% | 4.02% | 1.88% | 7.33% | 0.92% | 4.53% | 2.77% |
| [O-][S+]1CCN(Cc2ccc(-c3ccc4ncnc(Nc5ccc(OCc6cccc(F)c6)c(Cl)c5)c4c3)o2)CC1 | 8% | 4.01% | 4.89% | 4.76% | 11.7% | 3.9% | 8.36% | 7.71% | 16.5% | 6.06% |
| COc1cc2c(cc1Nc1nc(Nc3ccsc3C(N)=O)c3cc[nH]c3n1)N(C(=O)CN(C)C)CCC2(C)C | 62.7% | 2.92% | 8.45% | 88.3% | 96.7% | 8.13% | 14.1% | 12.9% | 38.1% | 8.97% |
| CNC(=O)c1cc(-c2ccc(F)cc2)cc(-c2ccc(S(=O)(=O)N3CCCC3)cc2)c1N | 6.26% | 2.42% | 2.21% | 2.65% | 7.64% | 2.88% | 2.96% | 2.49% | 5.41% | 3.21% |
| CN1CCC(n2cnc(-c3ccc(F)cc3)c2-c2ccnc(Nc3ccccc3)n2)CC1 | 44.7% | 0.85% | 1.83% | 4.25% | 5.64% | 6.59% | 18.3% | 4.17% | 7.13% | 7.03% |
| CNC(=O)c1cncc(/C=C/c2ccccc2Cl)c1 | 20% | 0.04% | 0.05% | -1.7% | -0.21% | 4.56% | 7.64% | 0.9% | 10% | 0.47% |
| FC(F)(F)c1cccc(-c2nn3ncccc3c2-c2ccnc(Nc3ccc4c(c3)OCCO4)n2)c1 | 14.4% | 0.89% | 5.26% | -0.64% | 13.1% | 7.52% | 31.8% | 4.11% | 2.86% | 7.75% |
